Reference: the supplement of paper PMC6555819

Experiments:
Test in all cases: PBM binding z-score (relative to random genomic background probes); higher = stronger binding; sequences stand for … in GC…GCGATTGACAGCGTAGAATGAAGG
[1] = tested on: FXR:RXRa (NR concentration 270 nM, RXRa partner concentration 90 nM)
In short: (§1)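 Regression normalization was applied to scanned fluorescence from custom Agilent 4×180K protein-binding microarrays. Before scanning, arrays were incubated 1 h with ligand-free nuclear receptor dimers, and binding was detected with antibodies against each partner (one per run). Binding z-scores use the random background probes as reference.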

[2] = tested on: LXRa:RXRa (NR concentration 270 nM, RXRa partner concentration 90 nM)
In short: as §1

[3] = tested on: LXRa homodimer (NR concentration 270 nM)
In short: as §1

[4] = tested on: LXRb:RXRa (NR concentration 270 nM, RXRa partner concentration 90 nM)
In short: as §1

[5] = tested on: LXRb homodimer (NR concentration 270 nM)
In short: as §1

[6] = tested on: PPARa:RXRa (NR concentration 270 nM, RXRa partner concentration 90 nM)
In short: as §1

[7] = tested on: PPARg:RXRa (NR concentration 180 nM, RXRa partner concentration 90 nM)
In short: as §1

[8] = tested on: PPARg:RXRa 270nM:90nM, anti-RXR (NR concentration 270 nM, RXRa partner concentration 90 nM)
In short: as §1

[9] = tested on: PPARg:RXRa 30nM:10nM, anti-RXR (NR concentration 30 nM, RXRa partner concentration 10 nM)
In short: as §1

[10] = tested on: PPARg:RXRa 90nM:30nM, anti-RXR (NR concentration 90 nM, RXRa partner concentration 30 nM)
In short: as §1

Sequence | PBM binding z-score [1] | PBM binding z-score [2] | PBM binding z-score [3] | PBM binding z-score [4] | PBM binding z-score [5] | PBM binding z-score [6] | PBM binding z-score [7] | PBM binding z-score [8] | PBM binding z-score [9] | PBM binding z-score [10]
CCTACTGGGCCTAAAAGGTCATTGATGCCGATAA | 4.02 | 4.65 | 4.1 | 4.61 | 0.491 | 4.78 | 1.7 | 3.24 | 0.898 | 2.38
GCGACTGGGGCATCGGCAGGTTACCATAACTTAA | 0.0165 | -0.138 | -0.214 | 0.589 | -0.797 | 1.06 | 0.979 | 1.1 | -0.324 | 0.563
CCGACTGGGGCAGAAAGGTCACCATACCATCCGG | 3.52 | 3.99 | 1.97 | 3.56 | -0.936 | 4.65 | 4.35 | 5.18 | 3.05 | 4.59
CAACCTAGGTCAGGGCCAGTATAGGAGGAACGTT | 2.3 | 1.36 | -0.178 | 0.897 | -0.856 | 2.5 | 1.79 | 1.74 | 0.0391 | 0.938
TCTTGTAGATCAATAGAGGTTAGGAAAGTGCGCT | 1.24 | 1.49 | 0.276 | 0.914 | 0.11 | 1.62 | 0.163 | 2.04 | 3.13 | 2.57
ACTTACGGGTCAACGAGGTGATAGCACGCGTATA | 6.81 | 4.17 | 0.0422 | 3.7 | 0.296 | 5.53 | 5.36 | 5 | 2.26 | 4.11
GGAACTAGGGCAAGTTGATAGCAGAGTTTGATGG | 0.0855 | 0.0269 | 0.0494 | -0.0975 | -0.374 | 2.15 | 3.63 | 3.21 | 1.12 | 2.57
AGTCAAAGTTCATCTAGGTAACGTCAGATATGCT | 6.97 | 6.1 | 5.62 | 4 | 1.91 | 4.87 | 6.42 | 6.54 | 3.63 | 5.58
TGAATGAGGTAATAAGATCAGGGAACGTTGCAAA | -0.101 | -0.238 | -0.404 | -0.279 | -0.0513 | 0.529 | 0.563 | 0.725 | 0.309 | 0.427
TCTCGCAGGACACGAAAGGTCAGAGCTCGACATC | 2.57 | 3.8 | 2.98 | 3.17 | 0.477 | 3.71 | 1.25 | 2.76 | 2.41 | 2.44
TCATATAGGTAAATGCTGGGTGAAAGTCCGATCT | 1.03 | 1.11 | 0.288 | 0.818 | 0.924 | 1.38 | 0.836 | 2.2 | 3.63 | 3.26
GCTATTAGTTGAAAGGTCAACCGAATGATTCTCG | 5.42 | 6.07 | 4.71 | 5.26 | 1.55 | 5.77 | 7.71 | 6.96 | 6.56 | 7.52
TAGCCTAGGTCCTGGGCCAGTATACCACGCGAAC | -0.638 | -1.08 | -0.796 | -0.85 | -1.45 | -0.439 | -0.0172 | -0.469 | -1.04 | -0.662
CGACCAAGGTCAATGCTAGGTCAGTGAAAGCATT | 6.54 | 5.4 | 1.97 | 3.95 | 0.214 | 4.99 | 3.99 | 4.62 | 1.63 | 3.37
CCAGACAGGTGAAAGGTAATTCAGTCTGGTACGC | 0.605 | 0.764 | -0.068 | 0.645 | -0.433 | 3.29 | 5.24 | 5.83 | 4.2 | 5.95
CTCGAAAAGTCGGTTGAGGTGAGTATACGGATAA | 0.673 | 0.0454 | -0.319 | -4.02e-05 | -0.053 | 0.458 | -0.07 | -0.172 | 0.085 | -0.0769
TAGCCTAGGTGATTCAGGGGCCAGTATAGAAAGC | -0.423 | -0.634 | -0.348 | -0.094 | -0.239 | 0.0128 | 0.0919 | -0.199 | -0.433 | 0.0704
GCAGACAGGTCAAACGCAGGTAACTCAGGGTGGC | 6.46 | 4.96 | 1.47 | 3.62 | 0.592 | 5.06 | 3.15 | 3.59 | 0.933 | 2.14
TCTAGCAGGCCAGAGGGTCACGCAAGAGGTACGG | 1.68 | 1.54 | -0.618 | 1.93 | -1.47 | 3.24 | 2.4 | 2.99 | 1.96 | 2.57
TCGATTAGGTTAGGGGCATTCAGAATGGCGTCGA | 0.719 | 0.542 | 0.0424 | 1.5 | 0.612 | 1.46 | 0.358 | 2.01 | 2.41 | 2.22
TCGAGTAGGTTACCAATCGGGCATTCAGCTTTCT | -0.222 | 0.961 | -0.836 | -0.125 | -1.27 | 0.717 | -0.0284 | 1.08 | 1.26 | 1.27
TGAATGAGTTTAAAGATCAGGGAACGTGGCGTCG | -0.0413 | 0.111 | -0.578 | -0.0738 | 0.209 | 0.791 | 0.824 | 1.77 | 1.35 | 1.46
CAAACTAGATCAAAGGTCAAAGTCGAGCCAACCA | 5.73 | 5.82 | 5.07 | 5.77 | 3.09 | 6.79 | 11.4 | 10.2 | 11.1 | 11.9
GTACCAAGGTGAATAGGTCGTTGACGAGTAGGCG | 1.08 | 0.711 | -0.12 | 0.495 | -0.439 | 2.45 | 1.58 | 1.84 | 0.445 | 1.35
GCTAGTTGGGCAGTAAAAGGTCACACACCGGTCG | 3.19 | 4.3 | 4.34 | 3.64 | 0.418 | 4.28 | 2.12 | 3.8 | 1.65 | 3.19

Sequence | PBM binding z-score [1] | PBM binding z-score [2] | PBM binding z-score [3] | PBM binding z-score [4] | PBM binding z-score [5] | PBM binding z-score [6] | PBM binding z-score [7] | PBM binding z-score [8] | PBM binding z-score [9] | PBM binding z-score [10]
CCTTACGGGTCACTGACAGGTTAAAGCATTTGGA | 5.65 | 4.59 | 0.409 | 3.69 | -0.38 | 5.05 | 4.6 | 4.5 | 1.97 | 3.25
CCAACTGGGGCAAAGGTTACCATACTCAGTACGA | 1.45 | 1.76 | 0.221 | 2.29 | -0.694 | 6.03 | 11.6 | 9.99 | 9.26 | 10.5
CCTTACGGGTCAAAGTTATAGCACGGGTGGTACG | 6.21 | 3.95 | 0.182 | 3.42 | 0.711 | 5.06 | 5.04 | 5.46 | 2.56 | 4.63
GCTATTAGTTTAAAGGGCAACCGAATGATTCTCG | 0.917 | 1.13 | 0.643 | 1.42 | 0.922 | 2.44 | 2.98 | 4.5 | 2.59 | 4.67
GCGACTGGGGCAAAGCAGGTTACAATAAGGTTGG | 0.383 | 0.245 | -0.467 | 0.623 | -0.699 | 1.6 | 1.48 | 1.49 | 0.224 | 0.898
CCAGACAGGTGATAAGGTAACTCAGCCTCGATTA | 0.336 | 0.0665 | -0.0911 | 0.157 | -0.187 | 0.51 | 0.555 | 0.114 | 0.063 | 0.191
TCTTGTAGATCAGCAGCTTAAGAAAGCTGGCCAA | -0.0933 | -0.339 | -0.557 | -0.411 | -0.692 | 0.41 | -0.825 | 0.886 | 2.45 | 1.69
TGATATAGGTAAAAGGTGAAAGTCGGTGTGGTAA | 1.72 | 1.59 | 0.194 | 1.96 | 0.256 | 5.88 | 9.54 | 8.88 | 8.67 | 9.7
CATACAGGGTCAGCTGGGCCAGAGTAGGGACGGC | 4.32 | 3.28 | -0.0929 | 2.08 | 0.0372 | 4.46 | 2.85 | 3.35 | 0.594 | 2.16
CAAACTAGGTCACAGAGGTAAAAGTCCGTGCGTA | 4.42 | 3.37 | 0.644 | 2.58 | 0.501 | 5.38 | 9.21 | 7.63 | 5.5 | 7.27
CCTATTGGGCCAAGGTCATTGATCAGTCAAAGCA | 3.16 | 2.92 | 0.821 | 2.85 | -0.34 | 3.83 | 2.79 | 3.83 | 1.37 | 3.21
CCGGCTGGGGCAGAAAGGTTACCATACCATCCGG | 0.0889 | 0.439 | -0.422 | 0.64 | -1.29 | 1.61 | 0.79 | 1.64 | -0.158 | 1.06
GCGACTGGGGCAAACCAGGTTACCATAAGGTTGG | 0.393 | 0.174 | -0.329 | 0.0865 | -0.736 | 1.37 | 1.43 | 1.51 | -0.386 | 0.602
CATACAGGGTGAGCTAGGCCAGAGTAGGGACGGC | 0.0783 | -0.27 | -0.348 | -0.501 | -0.241 | 0.234 | 0.608 | -0.129 | -0.308 | -0.186
TCTGCTAGGTCAACGATGGTCAGCTCATCTGCTA | 3.56 | 2.79 | 0.0556 | 1.81 | 0.088 | 3.34 | 2.4 | 2.89 | 1.65 | 2.19
CGAACTAGGTCCAGGACAGTGAATCTCCGCACGC | -0.204 | -0.571 | -0.353 | -0.95 | -0.661 | -0.195 | 0.3 | -0.587 | -0.632 | -0.449
ACTGTTAGTTGAGACGAGGGCAACCGATAGGTTG | 0.919 | 0.0939 | -0.0594 | 0.0493 | 0.747 | 0.275 | 0.412 | -0.13 | -0.0644 | 0.0713
ATCTCTAGGTAAAGATCAGTGAAAGATCGATAGA | 0.248 | 0.153 | 0.0101 | 0.0437 | 0.463 | 0.624 | 1.04 | 1.14 | 0.487 | 0.992
ACTCGGAGGACAAAGTTCAGAGCTACGCCAGTGA | 1.48 | 1.83 | 1.79 | 0.868 | -0.232 | 2.82 | 4.04 | 5.27 | 3.37 | 5.49
CTCGAAAGGTCGGCTGAGGTGAGTATACGGATAA | 3.7 | 2.47 | -0.364 | 1.86 | -0.336 | 3.62 | 0.965 | 2.18 | 0.306 | 1.12
GAAACAGGGTCAAGGCCAGAGTACGCGTATTGAT | 7.06 | 4.18 | -0.0634 | 3.92 | -0.239 | 6.22 | 6.82 | 6.19 | 3.1 | 5.15
TCGAGTAGGTTAGGGGCAATCAGAATGGCGTCGA | 0.369 | 0.37 | -0.18 | 0.715 | -0.231 | 1.41 | 1.53 | 2.73 | 1.47 | 2.42
TCATATAGGTAAAAGGTAAAAGTCGGTGTGGTAA | 1.72 | 1.53 | 0.146 | 1.47 | 0.114 | 4.59 | 7.89 | 7.76 | 7.87 | 8.16
TCATATAGGTAAAAGTTGAAAGTCGGTGTGGTAA | 1.54 | 1.21 | 0.41 | 1.21 | -0.0163 | 4.24 | 7.51 | 7.35 | 7.31 | 8.17
